Reference: the supplement of paper PMC12350171
Structures can show the parent of a compound that is named as a salt. A number with no mark means an inactive call.

What was measured:
Conditions in all cases: 20 µM
[1] = test system: Salmonella enterica typhimurium; experiment: growth AUC normalised to DMSO control (fraction of control); higher = less growth inhibition, active = hit call of the paper
Method in brief: (§1)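 Hemin and NAD were added to the medium for Haemophilus parainfluenzae. All pathogens, after two anaerobic passages, were inoculated at a starting OD578 of 0.01 into pre-reduced mGAM plates with 20 μM compound and 1% DMSO under breathable seals, and OD578 was read hourly for 24 h in three biological replicates. AUC of each growth curve was obtained with the trapezoidal rule up to the exponential-to-stationary transition and normalised to DMSO controls from the same plate.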

Shigella flexneri = experiment: as above
Method in brief: as §1

Vibrio cholerae = experiment: as above
Method in brief: as §1

[2] = test system: Yersinia pseudotuberculosis; experiment: as above
Method in brief: as §1

P. vulgatus RND KO = experiment: growth AUC normalised to DMSO control (median) (fraction of control); higher = less growth inhibition, active = hit call of the paper
Method in brief: (§2)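 After two overnight anaerobic passages, strains were inoculated at OD578 0.01 into mGAM in 96-well plates containing approved-drug library compounds at 20 μM and 1% DMSO. Growth was followed by reading OD578 hourly for 24 h within an anaerobic incubator. Area under the curve, taken by the trapezoidal rule up to the start of stationary phase, was normalised to same-plate vehicle wells, and the median of three biological replicates is listed.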

P. vulgatus WT = experiment: as above
Method in brief: as §2

[3] = test system: S. enterica typhimurium WT; experiment: as above
Method in brief: as §2

[4] = test system: S. enterica typhimurium tolC KO; experiment: as above
Method in brief: as §2
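For growth AUC normalised to DMSO control (median) in this document: active when median AUC fell below 0.1.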

SMILES | growth AUC normalised to DMSO control [1] | growth AUC normalised to DMSO control (Shigella flexneri) | growth AUC normalised to DMSO control (Vibrio cholerae) | growth AUC normalised to DMSO control [2] | growth AUC normalised to DMSO control (P. vulgatus RND KO) | growth AUC normalised to DMSO control (P. vulgatus WT) | growth AUC normalised to DMSO control [3] | growth AUC normalised to DMSO control [4]
CC(=O)[C@@]1(O)CC[C@H]2[C@@H]3C[C@H](C)C4=CC(=O)C=C[C@]4(C)[C@@]3(F)[C@@H](O)C[C@@]21C [Fluorometholone] | 1.01 | 1.03 | 1.05 | 1 | 1 | 1.01 | 1 | 0.987
CN(C)CCOC(=O)C(c1ccccc1)C1(O)CCCC1 (stereo not given) [Cyclopentolate hydrochloride] | 1.02 | 1.01 | 1 | 1.02 | 0.98 | 0.993 | 0.999 | 1
Cc1cc(=O)n(-c2ccccc2)n1C [Antipyrine] | 1 | 1.01 | 1.01 | 1 | 1 | 1.04 | 0.989 | 1.01
CN(C)CCC(c1ccc(Cl)cc1)c1ccccn1 (stereo not given) [Chlorpheniramine maleate] | 0.987 | 0.94 | 0.972 | 0.956 | 0.994 | 0.987 | 0.994 | 0.996
O=C(c1ccccc1)c1ccc2n1CCC2C(=O)O (stereo not given) [Ketorolac tromethamine] | 0.986 | 0.972 | 0.97 | 0.983 | 0.997 | 1.01 | 1.01 | 1
C/C(=C(\CCOP(=O)(O)O)SC(=O)c1ccccc1)N(C=O)Cc1cnc(C)nc1N [Benfotiamine] | 0.997 | 0.982 | 0.996 | 0.988 | 1.02 | 1.03 | 1.01 | 0.999
CCN(CC)Cc1cc(Nc2ccnc3cc(Cl)ccc23)ccc1O [Amodiaquine dihydrochloride dihydrate] | 0.974 | 1.02 | 1 | 0.966 | 1 | 0.961 | 0.982 | 1
C#CCN(C)Cc1ccccc1 [Pargyline hydrochloride] | 0.964 | 1.03 | 0.942 | 0.994 | 1.01 | 1 | 1 | 1.01
Cc1[nH]c(=O)c(C#N)cc1-c1ccncc1 [Milrinone] | 0.949 | 0.999 | 0.968 | 0.989 | 0.988 | 0.995 | 0.987 | 0.936
O=C(O)CCCC[C@@H]1SC[C@@H]2NC(=O)N[C@@H]21 [Biotin] | 0.992 | 0.975 | 1 | 0.946 | 1.01 | 1.03 | 1 | 1
NCCc1cc[nH]n1 [Betazole hydrochloride] | 0.986 | 0.97 | 0.979 | 0.968 | 0.999 | 1.02 | 1 | 0.999
CCOC(=O)[N-]c1c[n+](N2CCOCC2)no1 [Molsidomine] | 1.02 | 1.02 | 1.03 | 1.01 | 0.999 | 0.991 | 1 | 1.01
C=C1C[C@H]2[C@@H]3C=C(C)C4=CC(=O)CC[C@]4(C)[C@H]3CC[C@]2(C)[C@@]1(OC(C)=O)C(C)=O [Melengestrol acetate] | 0.981 | 1.05 | 1.03 | 1.03 | 0.993 | 1.02 | 1.01 | 0.961
CC[C@H]1OC(=O)[C@H](C)[C@@H](O[C@H]2C[C@@](C)(OC)[C@@H](O)[C@H](C)O2)[C@H](C)[C@@H](O[C@@H]2O[C@H](C)C[C@H](N(C)C)[C@H]2O)[C@](C)(O)C[C@@H](C)[C@@H]2N[C@@H](COCCOC)O[C@H]([C@H]2C)[C@]1(C)O [Dirithromycin] | 0.879 (active) | 0.915 | 0.154 (active) | 1 | 0.0107 (active) | 0.0116 (active) | 0.862 | 0.00235 (active)
CC1CC(OC(=O)c2ccccc2O)CC(C)(C)C1 (stereo not given) [Homosalate] | 1 | 0.996 | 1.02 | 1.01 | 0.995 | 1.03 | 1.01 | 0.998
